Results from paper PMC4336329 (PLoS ONE, 2015).
Among all 310,000 compounds or so, about 14,000 (4.5%) showed an effect of 50% or more. The effect is printed as a negative number. The sample holds strong results, similar compounds and a random draw of the others, so the mix is not that of the screen.

target: human ether-à-go-go-related gene (hERG) potassium channel (human, UniProt Q12809); experiment: primary screen, population patch clamp on CHO cells stably expressing hERG; higher = less effect of the substance
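Further: peak tail current of the secondary pulse compared with the same well before compound.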

Chain of human ether-à-go-go-related gene (hERG) potassium channel (Q12809 whole entry, looked up): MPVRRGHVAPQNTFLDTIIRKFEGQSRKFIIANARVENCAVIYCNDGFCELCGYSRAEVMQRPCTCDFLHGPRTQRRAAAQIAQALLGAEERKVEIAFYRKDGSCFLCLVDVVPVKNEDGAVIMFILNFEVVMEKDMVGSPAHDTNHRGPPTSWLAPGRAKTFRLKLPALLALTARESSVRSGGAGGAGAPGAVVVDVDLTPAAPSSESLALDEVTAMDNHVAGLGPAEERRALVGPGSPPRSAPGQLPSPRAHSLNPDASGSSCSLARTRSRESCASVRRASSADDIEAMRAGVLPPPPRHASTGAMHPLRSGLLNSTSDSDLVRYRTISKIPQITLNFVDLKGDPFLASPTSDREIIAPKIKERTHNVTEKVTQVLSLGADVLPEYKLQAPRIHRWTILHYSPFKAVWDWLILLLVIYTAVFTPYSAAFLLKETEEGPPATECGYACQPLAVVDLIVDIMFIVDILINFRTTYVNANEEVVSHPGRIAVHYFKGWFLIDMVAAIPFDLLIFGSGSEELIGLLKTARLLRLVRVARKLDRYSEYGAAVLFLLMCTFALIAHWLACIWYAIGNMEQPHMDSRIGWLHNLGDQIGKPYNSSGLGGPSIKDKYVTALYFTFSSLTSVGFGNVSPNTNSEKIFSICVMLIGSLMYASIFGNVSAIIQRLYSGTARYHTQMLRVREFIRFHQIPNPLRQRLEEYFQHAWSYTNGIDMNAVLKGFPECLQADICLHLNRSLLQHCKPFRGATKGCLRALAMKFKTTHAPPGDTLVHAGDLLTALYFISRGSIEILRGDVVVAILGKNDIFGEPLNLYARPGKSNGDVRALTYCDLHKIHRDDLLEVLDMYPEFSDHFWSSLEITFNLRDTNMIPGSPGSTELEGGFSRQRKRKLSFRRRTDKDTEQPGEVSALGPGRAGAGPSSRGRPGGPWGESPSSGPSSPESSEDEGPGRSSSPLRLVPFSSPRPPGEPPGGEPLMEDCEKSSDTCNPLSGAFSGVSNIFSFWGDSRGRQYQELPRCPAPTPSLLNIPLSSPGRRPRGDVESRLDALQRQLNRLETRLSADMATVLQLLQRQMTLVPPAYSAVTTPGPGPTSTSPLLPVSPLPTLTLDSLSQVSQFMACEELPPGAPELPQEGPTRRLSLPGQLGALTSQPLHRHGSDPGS

| SMILES | hERG current change (%, negative = inhibition) at 10uM |
| --- | --- |
| O=S(=O)(c1ccc2c(c1)OCCO2)N1CCC(c2nc3ccc(Cl)cc3[nH]2)CC1 | -56.6% |
| CCc1ccc(C(=O)Nc2cc3c(cc2Cl)OCCCO3)cc1 | 23.5% |
| Cn1c(=O)c2c(nc(SCCN3CCOCC3)n2Cc2ccccc2)n(C)c1=O | -32.5% |
| Cn1c(N)c(C(=O)COC(=O)c2nc(Cl)ccc2Cl)c(=O)n(C)c1=O | -11.2% |
| Cc1ccc(N2CC(C(=O)OCC(=O)c3ccc[nH]3)CC2=O)cc1 (stereo not drawn) | -24.2% |
| O=C(Nc1nc(-c2ccc(Cl)cc2)cs1)c1cccnc1 | 5.68% |
| CCN1C(=O)/C(=C/C=C2/SCCN2C)SC1=S | 4.78% |
| Cc1cccn2c(=O)c(/C=C(\C#N)C(=O)NCc3ccco3)c(N3CCOCC3)nc12 | -50.9% |
| COCCNC(=O)Cn1cc2c(n1)CCC(C)C2 (stereo not drawn) | 21.2% |
| COc1cc(NC(=O)CN2CCN(CC(=O)Nc3ccccc3OC)CC2)cc(OC)c1 | 0.0651% |
| CCCNCCC(c1ccco1)c1ccccc1OC (stereo not drawn) | -41.8% |
| O=C(COC(=O)C12CC3CC(CC(Cl)(C3)C1)C2)Nc1ccc2[nH]c(=O)[nH]c2c1 | 11.5% |
| COc1cc(Nc2c3c(nc4ccccc24)CCCC3)cc(OC)c1OC | -65.9% |
| Cc1ccc(N(C(=O)Cc2cccs2)C(C(=O)NCC2CCCO2)c2ccncc2)cc1 (stereo not drawn) | 11.5% |
| O=C(Nc1cc(S(=O)(=O)N2CCCCC2)ccc1Cl)c1ccncc1 | -50.2% |
| O=S(=O)(Nc1ccc2c(c1)OCCO2)c1cnc[nH]1 | 7.8% |
| CCOCc1c(C(=O)NC2CCCCCC2)oc2ccccc12 | 8.56% |
| COc1ccccc1N1CCN(c2ncnc3sc(C(=O)NCC4CCCO4)c(C)c23)CC1 (stereo not drawn) | -5% |
| Cc1ccc(-n2nc3c(=O)n(CC(=O)NC(C)CCc4ccccc4)nc(C)c3c2C)cc1 (stereo not drawn) | 6.77% |
| COc1cccc(-c2nc(C(=O)NCC3CCCO3)cc3c2[nH]c2ccccc23)c1 (stereo not drawn) | -26.4% |
| Cc1ccc(C(=O)N/C(=C\c2ccc3c(c2)OCO3)C(=O)Nc2ccc(C(=O)O)cc2)cc1 | 17.9% |
| COc1ccc(NC(=O)c2cccc3cccnc23)cc1S(N)(=O)=O | 29.2% |
| O=C(Nc1cccnc1)/C(N=Nc1c(Cl)cccc1Cl)=C(\O)c1ccccc1 | 18.8% |
| N#Cc1nc(-c2ccccc2Cl)oc1N1CCOCC1 | -4.51% |
| N#CCCn1cc(C(=O)Nc2ccc(C(=O)O)cc2)c(-c2cc3ccccc3o2)n1 | 10.7% |
| O=C(C1CCN(S(=O)(=O)c2cccnc2)CC1)N1CCN(c2cccc(Cl)c2)CC1 | -31.5% |
| CCCNC(=S)Nc1ccc(Oc2ccccc2)cc1 | -10.8% |

| SMILES | hERG current change (%, negative = inhibition) at 10uM |
| --- | --- |
| COc1ccc(-c2cc(C(=O)N3CCN(c4ccccc4)CC3)c3ccccc3n2)cc1 | 5.37% |
| CCOc1ccccc1NC(=O)c1cc(SC)ccc1Cl | 50.4% |
| Cc1ccc(CN2C3CCCC2CC(NC(=O)Nc2cccc(F)c2)C3)cc1 (stereo not drawn) | -85.7% |
| Cc1cccc(N(CC(=O)NCCC2=CCCCC2)S(C)(=O)=O)c1C | -22.8% |
| C=CCOc1c(CNc2ccc3[nH]c(=O)[nH]c3c2)cccc1OC | 10.1% |
| COc1cccc(CNC(=O)C2CCN(S(=O)(=O)c3ccc(-n4cnnn4)cc3)CC2)c1 | -57.3% |
| CCCCOc1nc2ccccc2nc1NS(=O)(=O)c1ccc(F)cc1 | -5.01% |
| Cc1ccc(NC(=O)CNCc2ccccc2)c(Br)c1 | 0.831% |
| NS(=O)(=O)c1cc2c(cc1Cl)NC(C(Cl)Cl)NS2(=O)=O (stereo not drawn) | 20.2% |
| CCOC(=O)c1cc2c(=O)n3ccccc3nc2n(Cc2ccco2)c1=NC(=O)c1ccc(OC)cc1 | -54.3% |
| Cc1cc(Cl)ccc1OCC(=O)NNC(=O)c1cnccn1 | 11.6% |
| O=C(N/N=C/c1cc([N+](=O)[O-])cc([N+](=O)[O-])c1O)C(O)(c1ccccc1)c1ccccc1 | -4.37% |
| COc1ccc(CN2CCN(Cc3cn(C)nc3-c3ccccc3)CC2CCO)c(C)c1C (stereo not drawn) | -72.4% |
| CSCCC(NC(=O)COc1ccccc1)C(=O)OCC(=O)c1cc2ccccc2o1 (stereo not drawn) | 8.62% |
| COc1cc(/C=C/c2nc(N)nc(-c3ccccc3O)n2)cc(OC)c1OC | -3.86% |
| CS(=O)(=O)Nc1ccccc1C(=O)NCC1(N2CCCCC2)CCCCC1 | -8.32% |
| CCOC(=O)c1cnc2c(OC)cccc2c1N1CCN(c2ccc(OC)cc2)CC1 | -47.1% |
| N#Cc1cc2c(nc1SCC(=O)O)CCCCC2 | 3.05% |
| COc1ccc(Nc2nc(NCC3CCCO3)c3ccccc3n2)c(OC)c1.Cl (stereo not drawn) | -71.7% |
| Nc1nc(Sc2c([N+](=O)[O-])cc(C(F)(F)F)cc2[N+](=O)[O-])n[nH]1 | 3.04% |
| CC(C)C[C@H]1CN=C(Nc2ccccc2)N1CC1CCC(C)CC1 (stereo partly drawn) | -50.3% |
| CC(C)COc1ccc(/C(=N/O)c2ccccc2)cc1 | 11% |
| Cc1nn(-c2nnc(NC3CCCCC3)nn2)c(C)c1Br | 10.8% |
| CCc1c(C)sc(NC(=S)N2CCN(C(=O)C3CCCO3)CC2)c1C(=O)OC (stereo not drawn) | -13% |
| Cc1cc(C(=O)N/N=C/c2ccc([N+](=O)[O-])o2)c(C)o1 | -7.72% |
| CC1CCN(CC(=O)Nc2ccc(S(=O)(=O)N3CCC(C)CC3)cc2)CC1.Cl | -42.8% |
| Cc1ccc(/C=C/C(=O)N(Cc2cccs2)C2CCS(=O)(=O)C2)cc1 (stereo not drawn) | -79% |
